PubChem BioAssay AID1159580 (chemical genetic matrix, 2015)
In all, about 5,500 compounds went through this assay and about 2,000 (36%) were called active. Another 18% or so got no clear call; they are omitted. Rule as the data show it: active = normalized growth mostly below about 0.91 (no sharp cut-off); inconclusive = no clear call, values can overlap the other calls; inactive = mostly above about 0.92. Some of the results follow.

Experiment: chemical genetic growth profiling, strain panel (AID 1159580);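 also: tested at 20 µM; growth read once vehicle control cultures reached saturation at 30 °C; 1 = growth at the plate median or of vehicle wells; lower values mean less growth of the strain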
Details: S. cerevisiae deletion strains, growth OD

Measured: normalized growth

CCn1cc(C(=O)O)c(=O)c2ccc(Cc3ccccc3)nc21
inactive: locus YAL013W, strain DEP1, active compounds read low 1.03 | locus YAL040C, strain CLN3, active compounds read low 1 | locus YCL061C, strain MRC1 (second series), active compounds read low 1.01 | locus YDR363W, strain ESC2, active compounds read low 1.01 | locus YER002W, strain NOP16, active compounds read low 0.964 | locus YGR078C, strain PAC10, active compounds read low 0.971 | locus YJR075W, strain HOC1, active compounds read low 1.02 | locus YMR263W, strain SAP30, active compounds read low 1 | locus YMR307W, strain GAS1, active compounds read low 1 | locus YNL128W, strain TEP1, active compounds read low 0.988 | locus YNL153C, strain GIM3, active compounds read low 0.923 | locus YNL175C, strain NOP13, active compounds read low 0.972 | locus YNL197C, strain WHI3, active compounds read low 0.942 | locus YNL224C, strain SQS1, active compounds read low 0.965 | locus YNL322C, strain KRE1, active compounds read low 0.991 | locus YOR083W, strain WHI5 (second series), active compounds read low 1.09 | locus YPL241C, strain CIN2, active compounds read low 1.01
